# Source: PubChem BioAssay (NCI)
# Compounds without any hit were thinned out: in the full panel of roughly 79,000, 15% have a hit. Values without a mark were called inactive. Activity calls are given as the source filed them. No stated cut-off is given here; in the data, active means growth inhibition above about 70%; inactive means the rest.
# What was measured:
# [1] = NCI Yeast Anticancer Drug Screen. Data for the mec2-1 strain (AID 157); conditions: S. cerevisiae mec2-1 strain, hits give high values
# How it was run: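 Mutant yeast (mec2-1) grown with compound; growth inhibition relative to vehicle control reported.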
# [2] = NCI Yeast Anticancer Drug Screen. Data for the sgs1 mgt1 strain (AID 161);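 further: 0% = growth of cultures given vehicle only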; conditions: S. cerevisiae sgs1 mgt1 strain, hits give high values
# How it was run: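 Yeast cells carrying a defined DNA-repair defect were exposed to test compounds. Growth inhibition was measured relative to vehicle-treated controls.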
# [3] = NCI Yeast Anticancer Drug Screen. Data for the cln2 rad14 strain (AID 165);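 further: 0% = growth equal to vehicle treated cultures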; conditions: S. cerevisiae cln2 rad14 strain, hits give high values
# How it was run: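 Readout is yeast growth inhibition versus vehicle-treated controls, using a strain with cln2 and rad14 alterations exposed to compound.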
# [4] = NCI Yeast Anticancer Drug Screen. Data for the bub3 strain (AID 167); conditions: S. cerevisiae bub3 mutant strain, hits give high values
# How it was run: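 Screening used yeast with an engineered genetic alteration affecting cell cycle control. Compound-exposed cultures were compared with vehicle cultures, and reduced growth was taken as inhibition.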
# [5] = NCI Yeast Anticancer Drug Screen. Data for the mlh1 rad18 strain (AID 175); conditions: S. cerevisiae mlh1 rad18 strain growth inhibition, hits give high values
# How it was run: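 Genetically defined yeast (DNA repair-deficient) exposed to compounds; growth inhibition determined relative to vehicle.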
# [6] = NCI Yeast Anticancer Drug Screen. Data for the rad50 strain (AID 155);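 further: 0% = growth of vehicle-only cultures of the same strain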; conditions: S. cerevisiae rad50 strain growth inhibition, hits give high values
# How it was run: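 Relative growth inhibition (compound vs vehicle) was measured in yeast with a defined repair-gene alteration.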
# [7] = at 5.0 µM (retest, dose inferred, filed as 0.5)
# [8] = at 50.0 µM (retest, dose inferred, filed as 5.0)
Structure (SMILES),"growth inhibition [1, 7] [%]","growth inhibition [1, 8]",growth inhibition ([1]; at 50.0 µM),"growth inhibition [2, 7]","growth inhibition [2, 8]",growth inhibition ([2]; at 50.0 µM),"growth inhibition [3, 7]","growth inhibition [3, 8]",growth inhibition ([3]; at 50.0 µM),"growth inhibition [4, 7] [%]","growth inhibition [4, 8]",growth inhibition ([4]; at 50.0 µM),"growth inhibition [5, 7]","growth inhibition [5, 8]",growth inhibition ([5]; at 50.0 µM),"growth inhibition [6, 7]","growth inhibition [6, 8]",growth inhibition ([6]; at 50.0 µM)
CNC(=O)N/N=C/c1ccc([N+](=O)[O-])o1,4,22%,38.6%,7%,29%,70.3% (active),9%,15%,11.8%,10,38%,34%,12%,48%,71.5% (active),–,–,–
COc1ccc(C(=O)Nc2ccc(O)c(=O)cc2)cc1,38,59%,17.8%,25%,66%,73.3% (active),14%,2%,-60.6%,16,15%,87.4% (active),21%,77% (active),55.6%,–,–,–
O=[N+]([O-])c1ccc2c(N=Nc3ccc4ccccc4c3O)c(O)cc(S(=O)(=O)O)c2c1,13,17%,55.8%,–,–,–,-32%,-68%,30.6%,-7,22%,82.7% (active),9%,36%,86.5% (active),32%,34%,85.6% (active)
CCN(CC)CCCNc1ncc(C)c2c1c1ccc3c(O)cccc3c1n2C,8,7%,-0.35%,21%,40%,-31.9%,8%,8%,-17.4%,19,35%,-9.95%,17%,34%,-3.05%,–,–,–
Cc1ccc(S(=O)(=O)Nc2ccccc2Cl)cc1,11,97% (active),77.3% (active),–,–,–,6%,96% (active),88.5% (active),5,98% (active),94.2% (active),13%,97% (active),93.8% (active),11%,95% (active),94% (active)
Clc1ccc2nc3c(c(N4CCOCC4)c2c1)CCCC3,–,–,–,94% (active),98% (active),99.2% (active),80% (active),99% (active),98.9% (active),53,98% (active),99.5% (active),96% (active),98% (active),99.2% (active),94% (active),97% (active),99% (active)
O=[N+]([O-])c1ccc(Cc2nc3ccccc3s2)cc1,27,95% (active),14.2%,47%,96% (active),6.3%,32%,53%,22.4%,41,97% (active),65.4%,52%,93% (active),30.9%,–,–,–
CS(=O)(=O)OCCN(CCOS(C)(=O)=O)c1ccc(C=Nc2cccc(Cl)c2)cc1,40,91% (active),86.5% (active),17%,74% (active),88.8% (active),17%,86% (active),71.3% (active),1,50%,43%,70% (active),95% (active),96.7% (active),–,–,–
CCCCCCCCC(C)c1ccccc1O (stereo not given),–,–,–,-68%,96% (active),99.4% (active),-62%,97% (active),99.4% (active),-56,96% (active),99.5% (active),-151%,97% (active),99.4% (active),-150%,96% (active),99.7% (active)
CC(CCNCCC#N)CC(C)(C)C (stereo not given),-4,32%,47.8%,9%,43%,86.2% (active),7%,33%,48.5%,7,47%,63%,12%,66%,68.8%,–,–,–
